Test results from article PMC12135187, “A role for pH dynamics regulating transcription factor DNA-binding selectivity”.
In all, about 1,100 sequences were measured (“relative enrichment”: median about 0.38, highest 2% from about 0.66 on). This is one part of a sample in which the highest values are shown more often than they occur.

Biological target: T1, FOXC2 DBD WT (UniProt Q99958 72-172)
T1 sequence: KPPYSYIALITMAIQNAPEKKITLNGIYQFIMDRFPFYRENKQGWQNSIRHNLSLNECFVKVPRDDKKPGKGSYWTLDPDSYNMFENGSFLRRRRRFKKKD
Assay: SELEX-seq (GST pull-down, four rounds, 16-nt random library); pH 7.0; 20 mM HEPES, 140 mM KCl, 0.05 mM TCEP-HCl, pH 7.0, room temperature, 30 min; 2.5 uM GST-FOXC2 DBD, 0.25 uM DNA library; high values mean tight binding
Settings: protein: recombinant; tags: N-terminal GST (pGEX-6P-2); dsDNA, one strand shown
How it was run: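 GST-tagged FOXC2 DNA-binding domain (E. coli-expressed, glutathione-purified) was incubated with a DNA library carrying a 16 bp randomized region, at 0.25 μM DNA and 2.5 μM protein, for 30 min at RT in 20 mM HEPES, 140 mM KCl, 0.05 mM TCEP–HCl, pH 7. Complexes were captured on glutathione Sepharose beads, washed, heat-eluted and PCR-amplified over four rounds. Initial and selected libraries were Illumina MiniSeq sequenced. Relative enrichment came from the Bioconductor SELEX R package.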

| Sequence | binding signal [relative enrichment] |
| --- | --- |
| ATCCAT | 0.477 |
| ATAGAA | 0.4 |
| CAAATA | 0.707 |
| ATCAAT | 0.463 |
| CTCTTC | 0.799 |
| TTCCTA | 0.364 |
| AATACT | 0.328 |
| TAAGCA | 0.814 |
| ACTTGC | 0.489 |
| AATTAG | 0.241 |
| ACTAAT | 0.328 |
| AATAAA | 0.839 |
| ATTTGG | 0.408 |
| TATAAA | 0.283 |
| ATCTTG | 0.318 |
| CTCTTT | 0.469 |
| GATCTT | 0.497 |
| AAAGAT | 0.356 |
| CATCCA | 0.528 |
| AATAAT | 0.309 |
| ACCTTA | 0.322 |
| AATTCC | 0.366 |
| TGAACA | 0.291 |

| Sequence | binding signal [relative enrichment] |
| --- | --- |
| AGTCAT | 0.491 |
| AAATGG | 0.353 |
| AACTCA | 0.249 |
| ATAGTC | 0.461 |
| CACCTG | 0.535 |
| CATGCA | 0.513 |
| AATTCA | 0.336 |
| GCCATA | 0.387 |
| GCCAAT | 0.341 |
| CAGTAA | 0.415 |
| CATAAG | 0.406 |
| CCATTA | 0.286 |
| AAACCG | 0.336 |
| ATTTAC | 0.56 |
| ACTCGT | 0.431 |
| TAAATA | 0.726 |
| CTGCAT | 0.524 |
| CACCTC | 0.731 |
| CTTCGT | 0.674 |
| TTCTTC | 0.673 |
| AATCGC | 0.406 |
| GATAAA | 0.326 |
| CAAACA | 0.57 |

| Sequence | binding signal [relative enrichment] |
| --- | --- |
| AAATTC | 0.343 |
| AACTAT | 0.324 |
| ACGAAA | 0.388 |
| ACACGA | 0.377 |
| CCCATT | 0.378 |
| TCTGTG | 0.32 |
| AGGATA | 0.311 |
| ACATCG | 0.521 |
| AACGAA | 0.281 |
| AACAGG | 0.325 |
| CTCTTA | 0.325 |
| ACTTCT | 0.502 |
| CTGTTA | 0.238 |
| AGTCTA | 0.54 |
| CTTAAC | 0.232 |
| CCCTGT | 0.366 |
| ATAAAA | 0.231 |
| CACTGC | 0.574 |
| TACGTC | 0.674 |
| ACATTA | 0.277 |
| CAACGC | 0.322 |
| ACTCTC | 0.499 |
| CATCCT | 0.605 |

| Sequence | binding signal [relative enrichment] |
| --- | --- |
| CATAAC | 0.226 |
| TCTAAC | 0.304 |
| TACCTC | 0.625 |
| ATGTTC | 0.304 |
| AGGTTG | 0.313 |
| CTTACA | 0.35 |
| CATAAA | 0.596 |
| TCAATC | 0.416 |
| GAAACA | 0.347 |
| GACTTA | 0.52 |
| AAGCAG | 0.486 |
| ATGCTA | 0.343 |
| GGTTTA | 0.395 |
| GTTCGT | 0.328 |
| TAATGA | 0.31 |
| CAACCA | 0.261 |
| CTATCA | 0.419 |
| TCATTC | 0.646 |
| GAAAAA | 0.304 |
| ATTGCC | 0.483 |
| CTTAAG | 0.341 |
| AAATAA | 0.891 |
| ACCCAT | 0.43 |

| Sequence | binding signal [relative enrichment] |
| --- | --- |
| TTCTCT | 0.453 |
| CTTTGA | 0.338 |
| TCTTCT | 0.66 |
| TAATAA | 0.399 |
| GCTCAA | 0.305 |
| ATAAGC | 0.803 |
| TAGTCA | 0.442 |
| TTCTAC | 0.528 |
| AAAGCA | 0.341 |
| AAAGTT | 0.3 |
| AGTACT | 0.668 |
| ACTTCC | 0.677 |
| TCATCT | 0.546 |
| TCTTTC | 0.55 |
| TTACAA | 0.36 |
| AACGTC | 0.372 |
| GTCTTA | 0.348 |
| CCTCAT | 0.455 |
| ATCTTA | 0.332 |
